# Bioassay records from PubChem.
# This excerpt belongs to a sample that is enriched for hits.
# IMPase Li inh: qHTS Assay for Identifying the Cell-Membrane Permeable IMPase Inhibitors: Potentiation with Lithium; CHO-M1 cells, IP1 TR-FRET (IP-One), carbachol + lithium; 210,000 compounds, 0.35% hits; AID 1457, 2008; Potency, µM (doses to about 59.4 µM), without a hit: at the top dose activity, negative = IMPase inhibition, hits mostly inhibitors;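 note: IP1 builds up when IMPase is blocked and the TR-FRET signal falls; potency is the fitted concentration of half-maximal effect; plate controls were basal vehicle for no effect and high inhibitor control for full effect; nearly all actives have a fitted effect of over 50% in size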
#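 Test compounds were applied to CHO-M1 cells previously cultured for 16–30 h at 2000 per well. A small lithium amount accompanied them; after 30 min at 37C, IP1 was quantified by TR-FRET.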
# PNC inhibitor: High Content Assay for Compounds that inhibit the Assembly of the Perinucleolar Compartment; PC3M PTB-GFP, PNC prevalence imaging, 16 h; stronger effect = lower value; activity change (PNC), negative = inhibition, % at 10 µM; 140,000 compounds, 3.1% hits; AID 2417, 2010;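 active = readout at or below -70, meaning at least 70% loss of cells showing the perinucleolar compartment, a nuclear body marking cancer cells; inconclusive = readout between -30 and a set limit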;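 note: plate controls were DMSO wells for no effect and camptothecin positive control wells for full effect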
#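 Read-out is percentage of cells bearing a perinucleolar compartment, from automated 20x imaging of fixed, Hoechst-stained PC3M PTB-GFP cells. Cells were seeded 4 h, then exposed 16 h to compound (23 nl of library stock) in duplicate plates.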
# 15-hLO-2 inh: qHTS Assay for Inhibitors of 15-hLO-2 (15-human lipoxygenase 2) | purified 15hLO-2, xylenol orange hydroperoxide absorbance | Potency, µM (top dose mostly 57.1 µM), inactives show at the highest dose activity change, negative = inhibition, hits mostly inhibitors | 110,000 compounds, 0.56% hits | AID 881, 2007; note: potency is the fitted concentration of half-maximal effect; nearly all actives have a fitted effect of over 60% in size
#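 Read-out: hydroperoxide product oxidises ferrous iron, measured as xylenol orange complex via the 573-to-405 nm absorbance ratio after 30 min. Reaction: 50 nM enzyme, 15 min compound preincubation, 45 uM arachidonic acid, 90 min RT, Hepes pH 7.5 with Triton X-100.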
# IMPase cell inh: qHTS Assay for Identifying the Cell-Membrane Permeable IMPase Inhibitors; 120,000 tested, under 10 active; inhibition (IP1 accumulation), % at 46.1 µM; CHO-M1 cells, IP1 accumulation, HTRF TR-FRET ratio; active = well fitted curve in the direction sought with a large enough effect in the signal ratio, not every such curve was filed as active; inconclusive = small, poorly fitted or top-dose-only effect, or a change in a side signal; inactive = no such curve, though single readings can be large or run the other way; the % refers to the signal ratio;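 note: cells stimulated with carbachol in lithium chloride buffer; plate controls were DMSO basal wells for no effect and reference inhibitor wells for full effect; higher means more IMPase inhibition seen as more IP1 and lower FRET ratio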
# Target sequence (P97697 whole entry, looked up): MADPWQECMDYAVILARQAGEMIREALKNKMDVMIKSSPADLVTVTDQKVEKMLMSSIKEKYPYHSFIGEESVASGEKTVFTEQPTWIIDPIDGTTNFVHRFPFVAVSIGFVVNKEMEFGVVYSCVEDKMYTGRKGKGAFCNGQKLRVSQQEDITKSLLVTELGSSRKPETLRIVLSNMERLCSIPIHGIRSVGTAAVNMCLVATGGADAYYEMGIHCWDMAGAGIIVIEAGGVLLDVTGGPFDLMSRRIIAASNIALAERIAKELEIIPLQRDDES
#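 CHO-M1, 2000 cells/well, cultured 16–30 h; cpd up to 46 uM; carbachol (50 uM solution, stimulation buffer w/ 50 mM LiCl, pH 7.4), 30 min 37C; IP-One TR-FRET, 10 min RT; Ex 320/Em 665, 620; Hill-fit AC50.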
# 12-hLO inh: qHTS Assay for Inhibitors of 12-hLO (12-human lipoxygenase); Polyunsaturated fatty acid lipoxygenase ALOX12 (Homo sapiens), P18054; 150,000 compounds, 0.12% hits; Potency, µM (doses to about 57.1 µM), without a hit: at the highest dose activity change, negative = inhibition, usual class: inhibitors; purified 12-hLO, xylenol orange hydroperoxide absorbance; note: potency is the fitted concentration of half-maximal effect; nearly all actives have a fitted effect of over 55% in size
#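 Purified human 12hLO (150 nM), preincubated 15 min with compound, then 40 uM arachidonic acid for 30 min, room temperature, Hepes pH 7.0 with 0.01% Triton X-100. Hydroperoxide detected by ferrous iron/xylenol orange; 573/405 nm absorbance ratio gives reaction progress.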
# An asterisk follows results filed as active; ? = inconclusive; . = no result shown; [ ] = dose if it differs, or a comment. Unless noted, calls come from the whole dose curve; as a rule, active = well fitted curve in the direction sought with a large enough effect; inconclusive = small, poorly fitted or top-dose-only effect, or another doubt; inactive = no such curve, though single readings can be large; an effect the other way counts as inactive or inconclusive. Unless noted, % is set by controls: 0 for no effect and ±100 for the full control effect.
SMILES,IMPase Li inh,PNC inhibitor,15-hLO-2 inh,IMPase cell inh,12-hLO inh
CCCCC/C=C\C/C=C\CCCCCCCCCC(=O)NC(C)C(=O)O (stereo not given),17%,.,.,.,5%
CC1(C)CC(=O)C(C=NCCCO)=C(O)C1,3%[38.3 µM],-87*,1%,-1,-1%
O=C1NN(c2ccc(Cl)c(Cl)c2)C(=O)/C1=C/c1cccc(OC(=O)c2cccs2)c1,28%[38.3 µM],6,10µM*,-1,?
CN1/C(=C/C=C(/C#N)C(N)=O)C(C)(C)c2ccccc21,0%[38.3 µM],-85*,?,7,-19%
COc1cc(/C=C(\NC(=O)c2ccccc2)C(=O)NCCO)c([N+](=O)[O-])cc1OC,-10%,-93*,.,.,-7%
CCc1cccc(NC(=O)Cn2c(=O)n(CC3CCC(C(=O)NCCc4ccccc4)CC3)c(=O)c3ccccc32)c1 (stereo not given),.,.,.,9,.
C=CCOc1ccc(C2C(C(=O)c3ccco3)=C(O)C(=O)N2CCCN(CC)CC)cc1 (stereo not given),.,30,3%,6,-26%
Cc1ccc2nsnc2c1S(=O)(=O)N(Cc1ccco1)Cc1cc2ccc(C)c(C)c2[nH]c1=O,4%[38.3 µM],-82*,26%,6,-10%
Cc1ccc(S(=O)(=O)CC(CN2CCOCC2)N2CCOCC2)cc1 (stereo not given),1%,.,.,.,.
CC(=O)OC1CC[C@]2(C)C(CC[C@@]3(C)C2C(=O)C=C2C4C(C)C(C)CC[C@@]4(C(=O)O)CCC23C)C1(C)C (stereo not given in full),2%,.,-27%,.,0%
CCNC(=S)NNC(=O)c1ccncc1,2%,.,.,.,.
COC(=O)c1ccc(NC(=O)C2CCCN2S(=O)(=O)c2ccc(OC)cc2)cc1 (stereo not given),15%,?,.,13,-13%
Cc1cc([N+](=O)[O-])c(C)c(Br)c1C,1%,.,-1%[11.4 µM],.,0%[11.4 µM]
COc1ccc2c(c1OC)C(=O)OC2Nc1ncccc1C (stereo not given),-2%[38.3 µM],35,0%,1,4%
COc1cc2oc(=O)c3c(c2cc1OCC(=O)c1c(C)n(C)c2ccccc12)CCCC3,10µM*,?,.,.,-3%
CC(C)c1ccc(NC(=O)c2cc(S(=O)(=O)NCC3COc4ccccc4O3)ccc2F)cc1 (stereo not given),-7%,-113*,.,.,-4%
COc1ccc(CCNC(=O)c2ccc(Cl)c(S(=O)(=O)N(C)c3ccccc3)c2)cc1,-6%,-89*,.,.,0%
COc1cccc(-c2coc3ccc(Br)cc3c2=O)c1,15%,.,.,.,.
O=C(Cn1c(=O)n(CCCS(=O)(=O)C2CCCCC2)c(=O)c2ccccc21)Nc1ccc(F)c(Cl)c1,.,.,.,3,.
N#C/C(=C/c1ccc(N2CCCCCC2)o1)c1ccc(Cl)cc1,20%[38.3 µM],-4,7.9µM*,13,?
Cc1c(C(=O)Nc2ccc(OCc3ccccc3)cc2)cccc1[N+](=O)[O-],-1%[38.3 µM],0,-10%,2,-4%
S=C(NCc1ccccc1Cl)NC1CCCC1,5%,-88*,.,.,-3%
c1ccc(Sc2cnc3ccccc3n2)cc1,13µM*,-13,3%,?,-2%
Cc1cccc(N=Cc2[nH]c3ccc(Br)c(Cl)c3c2O)c1,-1%,11,.,.,-1%
Cc1cc(Cc2cc(Cc3cc(C)cc(C(C)(C)C)c3O)c(C)cc2C)c(O)c(C(C)(C)C)c1,3%,.,-28%[11.4 µM],.,-11%[11.4 µM]
SMILES,IMPase Li inh,PNC inhibitor,15-hLO-2 inh,IMPase cell inh,12-hLO inh
O=C1Nc2ccccc2Oc2cc([N+](=O)[O-])cc(Oc3ccccc3)c21,7%,14,.,.,-5%
CCC1=C2CC[C@H]3C(=O)N(c4ccccc4)C(=O)[C@H]3[C@H]2[C@@]2(C)C(=O)N(Cc3ccccc3)C(=O)N2C1=O,-6%,.,3%,.,-5%
CC(=O)c1cccc(N(CC(=O)NCC2CCCO2)C(=O)CCC(=O)Nc2cc(C)on2)c1 (stereo not given),-18%[38.3 µM],-100*,6%,2,-2%
COc1ccc2c(c1)[N+](=O)C(/C(C)=N/NC(N)=S)=C(C)[N+]2=O,-1%,.,.,.,.
Cc1ccc2nc(NCc3ccccc3)[nH]c2c1,1%[38.3 µM],-103*,35%,1,-10%
Cc1nc(SCCO)c2oc3ccccc3c2n1,.,-108*,-4%,1,7%
C/C(Cl)=C\Cn1c(Nc2ccc(C)cc2)nc2c1c(=O)n(C)c(=O)n2C,36%[38.3 µM],-95*,-17%,2,-4%
CCOC(=O)N1CCN(C(=O)c2ccc(N3C(=O)CCC3=O)cc2)CC1,17%[38.3 µM],-89*,5%,-7,2%
Cc1cc(-c2ccc(N=Nc3ccc4c(S(=O)(=O)O)cc(S(=O)(=O)O)c(N)c4c3O)c(C)c2)ccc1N=Nc1ccc2c(S(=O)(=O)O)cc(S(=O)(=O)O)c(N)c2c1O,272%,.,20µM*,?,0%
CCOC(=O)N1CCN(C(=O)c2ccc(OCC)cc2)CC1,-2%,.,.,.,.
CC(C)c1nc2sc3c(=O)[nH]cnc3c2c2c1CCC2,-29%,-84*,.,.,1%
O=C(Cn1cc(S(=O)(=O)Cc2ccccc2)c2ccccc21)Nc1ccccc1,1%,-82*,.,.,-4%
CNc1ccc(Br)cc(C(=O)/C=C/c2ccc(OC)cc2)c1=O,1%,-109*,.,.,-17%
CN(C)c1ccc(C(c2ccc(N(C)C)cc2)c2ccc([N+](=O)[O-])cc2)cc1,11%,.,3%[11.4 µM],.,8%[11.4 µM]
O=C1CCCC/C1=C\Nc1ccc(O)cc1,45%[38.3 µM],-117*,-21%,19,?
COc1cccc(NC(=O)CCC(=O)Nc2cccc(OC)c2)c1,-2%,16,.,.,-4%
Cc1cccc2cc(C3CC(c4ccco4)=NN3S(=O)(=O)c3ccccc3)c(Cl)nc12 (stereo not given),7%,-91*,.,.,-2%
COc1ccc(-c2nc3cnc(Oc4cccc(Cl)c4)nc3n(CCC#N)c2=O)cc1,5µM*,.,-7%,.,.
C[N+]1(NCC[N@@+]2(C)CCc3ccccc3C2)CCCCC1,-11%,.,-22%[11.4 µM],.,2%[11.4 µM]
CC(=O)C1=C(O)C(=O)N(Cc2cccnc2)C1c1ccccc1Cl (stereo not given),-19%[38.3 µM],11,1%,-11,-1%
CCC(=O)N1CCN(c2ccccc2NC(=O)Cc2ccc(Cl)cc2)CC1,23%[38.3 µM],?,-2%,18,-5%
N=C1C(c2nc3ccccc3c(=O)[nH]2)=C(O)CN1CCc1ccccc1,11µM*,22,1%,-3,0%
NC(=O)c1nn(-c2cccc(Cl)c2)c(=O)cc1O,11%[38.3 µM],-100*,-7%,4,9%
CCOc1ccc(C2/C(=C(/O)c3ccc(F)cc3)C(=O)C(=O)N2CCCN(C)C)cc1 (stereo not given),10%[38.3 µM],-4,5%[2.29 µM],-15,5%
Cc1cc(Cl)ccc1NC(=O)CN(c1ccccc1Br)S(C)(=O)=O,.,.,.,-1,.
